Experimental data reported in PubChem BioAssay AID777 (Sanford-Burnham Center for Chemical Genomics, 2007).
Out of some 96,000 compounds screened, about 19,000 (20%) were called active.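 The calls were made as follows: active = blocking of liver enzyme CYP2C9 beyond about 50% at 5 µM (limit read from the data); inactive = the rest.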 Only a sample is shown.

The compounds below were run against Cytochrome P450 2C9 (Homo sapiens) (UniProt P11712) (assay: blockers of cytochrome P450 2C9 activity – biochemical, luminescence, ADME assay, primary screen (AID 777)). Conditions: CYP2C9 Supersomes, luciferin-H conversion, at 5 µM, stronger effect = higher value.
Chain of Cytochrome P450 2C9 (Homo sapiens) (P11712 whole entry, looked up): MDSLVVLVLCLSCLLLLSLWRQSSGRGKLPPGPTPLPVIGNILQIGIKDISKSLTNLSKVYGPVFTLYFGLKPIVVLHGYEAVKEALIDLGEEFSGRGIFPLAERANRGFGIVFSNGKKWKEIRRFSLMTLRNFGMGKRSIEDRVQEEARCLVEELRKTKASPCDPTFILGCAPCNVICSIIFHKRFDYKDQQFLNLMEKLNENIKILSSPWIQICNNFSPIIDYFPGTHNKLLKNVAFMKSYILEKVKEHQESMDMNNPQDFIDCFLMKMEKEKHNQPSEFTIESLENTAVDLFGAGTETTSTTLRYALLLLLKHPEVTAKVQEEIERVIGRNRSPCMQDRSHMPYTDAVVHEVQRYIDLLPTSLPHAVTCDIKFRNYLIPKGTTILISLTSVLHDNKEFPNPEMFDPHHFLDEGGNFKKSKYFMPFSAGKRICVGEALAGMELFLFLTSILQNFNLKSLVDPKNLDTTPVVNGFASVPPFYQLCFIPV

SMILES	inhibition
CCOC(=O)c1nnn(-c2nonc2OC)c1-c1ccccc1	26.7% (inactive)
c1ccc(CCC2=NCCn3cccc32)cc1	4.5% (inactive)
CCN(CC)C(=O)CCC(=O)Nc1ccc(C(=O)OC)cc1	8.6% (inactive)
Nn1cnnc1N/N=C/c1cc([N+](=O)[O-])c(Cl)cc1Cl	16.5% (inactive)
O=C(CSc1nc2ncccc2[nH]1)Nc1ccc2c(c1)OCCO2	95.5% (active)
O=C(CSc1c2c(nc3ccc(Cl)cc13)CCCC2)NCc1ccco1	48.3% (inactive)
Cn1c(SCC(=O)C(C)(C)C)nnc1-c1ccccn1	-0.6% (inactive)
COc1ccc(C(c2nnnn2C2CCCCC2)N2CCN(c3ccccc3F)CC2)cc1 (stereo unspecified)	73.7% (active)
CCNC(=O)CCc1nc(-c2ccc(C(C)(C)C)cc2)no1	-11.4% (inactive)
CCCCNc1nc2c(c(=O)[nH]c(=O)n2C)n1CCOc1ccccc1	23.9% (inactive)
CCCNS(=O)(=O)c1ccc(CCC(=O)NCc2cccnc2)cc1	76.8% (active)
Cc1c(C(=O)N2CCOCC2)[nH]c2ccc(OCc3ccccc3)cc12	72.7% (active)
COc1ccc(-c2cc3nc(C)c(CCC(=O)NC(C)CCc4ccco4)c(C)n3n2)c(OC)c1 (stereo unspecified)	37.5% (inactive)
COc1ccc(C(=O)Nc2ccccc2C(=O)N/N=C/c2ccc(O)c(OC)c2)cc1	73.4% (active)
O=C(N/N=C/c1ccsc1)c1cc(O)cc(O)c1	5.4% (inactive)
Cc1cc(=O)[nH]c(SCc2cc(Cl)ccc2OC(F)F)n1	76.4% (active)
Cc1ccccc1Nc1nc(N)nc(CN2CCN(c3ccccn3)CC2)n1	23.8% (inactive)
CC1CN(C(=O)CN2C(=O)NC(C)(c3ccccc3)C2=O)CC(C)O1 (stereo unspecified)	-27.2% (inactive)
CSc1ccc(Cl)c(C(=O)OCC(=O)N2CC(C)OC(C)C2)c1 (stereo unspecified)	-24.7% (inactive)
COC(=O)c1ccc(C(=O)Nc2cc(Cl)ccc2Cl)cc1NC(=O)c1ccccc1C	-13.7% (inactive)
O=C(/C=C/Nc1ccccc1OC(F)(F)F)C(F)(F)F	5.5% (inactive)
CCOC(=O)C(C)Sc1nc2ccccc2c(=O)n1CC1CCCCC1 (stereo unspecified)	78.8% (active)
COc1ccc(OCC(=O)NCCc2ccc(S(N)(=O)=O)cc2)cc1	41.9% (inactive)
O=C(c1cc2c(s1)CCC2)N1CCN(c2ccccc2)CC1	54.4% (active)
COC(=O)Cn1cc(C(=O)c2cccs2)c2ccccc21	25.3% (inactive)
Cc1cccc(Nc2ccccc2C(=O)NCc2ccco2)c1C	27.2% (inactive)

SMILES	inhibition
CCC(C)n1[nH]c(=O)cc1N (stereo unspecified)	-5.6% (inactive)
CCOc1ccc2nc(NCCNS(=O)(=O)c3ccccc3)c(C#N)cc2c1	22.2% (inactive)
CCCCNC(=O)CSc1nccn1Cc1ccccc1	23% (inactive)
COC(=O)c1ccc(S(=O)(=O)N2CCC(c3nc4ccccc4o3)CC2)cc1	16.8% (inactive)
C=CCNC(=O)CCCOc1cccc(C)c1	-3.3% (inactive)
Cc1ccsc1/C=C1\SC(N2CCOCC2)=NC1=O	-18% (inactive)
Cc1cc(=O)oc2cc(OCC3CC(c4ccccc4Cl)=NO3)ccc12 (stereo unspecified)	65.7% (active)
Cc1c(NC(=O)C(C)OC(=O)c2cc3c4ccccc4n(C)c3s2)c(=O)n(-c2ccccc2)n1C (stereo unspecified)	-4.5% (inactive)
COc1ccc(NC2CC(=O)N(C)C2=O)cc1 (stereo unspecified)	1.8% (inactive)
COc1ccc(C(F)(F)F)cc1N/C=C\c1nnnn1-c1ccc(C)cc1	44.6% (inactive)
Cc1ccccc1OCC(=O)NCC(=O)OCC(=O)c1ccc2ccccc2c1	-61.4% (inactive)
CC1Cc2ccccc2N1C(=O)CSc1nc2ccccc2o1 (stereo unspecified)	28.2% (inactive)
COCC(C)N=CC1=C(O)CC(C)(C)CC1=O (stereo unspecified)	-5.7% (inactive)
CCC(CC)c1nnc(NS(=O)(=O)Cc2ccccc2)s1	34.3% (inactive)
O=C(CNC(=O)c1ccco1)OCC(=O)c1ccccc1	-2.5% (inactive)
O=C1N=C(N2CCCC2)S/C1=C\c1cccc(Br)c1	-42.1% (inactive)
O=C(CN(c1ccccc1)S(=O)(=O)c1ccc(Cl)cc1)Nc1ccccc1C(=O)N1CCCC1	92.2% (active)
Cc1ccc(OCc2nnc(NC(=O)OCC(C)C)s2)cc1	20.2% (inactive)
O=C(c1ccc2c(c1)OCO2)N1CCNc2ccccc2C1	-40.3% (inactive)
CCOc1ccccc1Oc1cn[nH]c1-c1ccc(OC)cc1O	98.2% (active)
CC1CCN(c2nc3c(c(=O)[nH]c(=O)n3C)n2CCCc2ccccc2)CC1	40.9% (inactive)
COc1nc(NCc2ccc(Cl)cc2)nc(OC)n1	9.7% (inactive)
CC(Cc1cccs1)NC(=O)NC1CCCCC1 (stereo unspecified)	12.2% (inactive)
C#CCN1C(=O)C(O)(CC(=O)c2cc(OC)ccc2OC)c2ccccc21 (stereo unspecified)	30.3% (inactive)
CN1C2CCC1/C(=C\c1ccccc1Cl)C(=O)/C2=C\c1ccccc1Cl	-79.2% (inactive)
CCOC(=O)c1ccc(N2C(=O)CC(N3CCC(C(=O)OCC)CC3)C2=O)cc1 (stereo unspecified)	38.3% (inactive)

SMILES	inhibition
O=C(c1cc(-c2cccs2)on1)N1CCCCC1	-21.4% (inactive)
O=C(CCCn1c(SCC(=O)c2ccccc2)nc2ccccc2c1=O)NCC1CCCO1 (stereo unspecified)	91.9% (active)
CCCN(Cc1cc2cccc(C)c2[nH]c1=O)S(C)(=O)=O	36.4% (inactive)
COc1ccc(-c2nc3ccccc3n2CCC(C)C)cc1OC	59.6% (active)
O=C(Nc1nnc(SCc2ccccc2)s1)c1ccco1	6.2% (inactive)
CCc1c(C)nc(N2CCN(Cc3ccccc3)CC2)[nH]c1=O	10.1% (inactive)
c1ccc2c(C[n+]3csc4ccccc43)cccc2c1	76.7% (active)
CCCc1nc2ccccc2c(C(=O)OCC(=O)c2ccc3c(c2)NC(=O)CO3)c1CC	-20.4% (inactive)
COc1ccc(Nc2nc(Cl)nc(NCc3ccco3)n2)cc1	5.9% (inactive)
CC(C)NC(=O)CCCn1c(=S)[nH]c2cc3c(cc2c1=O)OCO3	12.3% (inactive)
COc1ccc(-c2cc(C(F)(F)F)nc(NCc3cccnc3)n2)cc1	55.3% (active)
CCOC(=O)C1=C(C)Nc2sc(C(=O)c3ccc(Br)cc3)c(N)c2C1c1ccc(C(=O)OC)cc1 (stereo unspecified)	91.9% (active)
CSc1nc2nc3c(c(=O)n2[nH]1)CCC3	-13.2% (inactive)
Cc1nc2c(C(=O)NCc3ccc4c(c3)OCO4)c[nH]n2c(=O)c1Cc1ccccc1F	93.4% (active)
C/C(Cl)=C\Cn1c(Nc2cccc(C)c2)nc2c1c(=O)n(C)c(=O)n2C	-7.8% (inactive)
CCCCN1C(=O)CC(N2CCOCC2)C1=O (stereo unspecified)	1.5% (inactive)
COC(=O)[C@@H](NC(=O)NCc1cccc(OC)c1)C(C)C	-12.5% (inactive)
Cc1ccc2nc(SCc3nnc(-c4ccccc4[N+](=O)[O-])o3)c(C#N)cc2c1	20% (inactive)
CCCCN(C)Cc1c(C)[nH]c2ccc(Cl)cc2c1=O	-10.7% (inactive)
CCOC(=O)c1ccccc1NC(=O)CC1Nc2ccccc2NC1=O (stereo unspecified)	29.5% (inactive)
COCCCn1c(Cc2csc(Nc3cccc(Cl)c3)n2)nnc1SCC(=O)OC1CCCCC1	44.3% (inactive)
CC(C)C(NC(=O)OCc1ccccc1)C(=O)OCC(=O)N1C(C)CCCC1C (stereo unspecified)	1.2% (inactive)
COc1ccccc1N1CCN(CCCCOc2ccc(F)cc2)CC1	12% (inactive)
O=C(c1ccco1)N1CCN(C(=O)C2CC(c3ccc(F)cc3)=NO2)CC1 (stereo unspecified)	5.7% (inactive)
CC(C)CNC(=O)COC(=O)/C=C/c1ccccc1[N+](=O)[O-]	-41.6% (inactive)
CCCCC(=O)N(c1ccc(OC)cc1)C1C=CS(=O)(=O)C1 (stereo unspecified)	25.7% (inactive)

SMILES	inhibition
Nc1ccc(C(=O)OCC(=O)NC2CCCc3ccccc32)cc1[N+](=O)[O-] (stereo unspecified)	-4.1% (inactive)
Cc1nnsc1S(=O)(=O)Cc1ccccc1Cl	3.2% (inactive)
COc1ccc(CN(Cc2ccco2)S(=O)(=O)c2ccc(S(=O)(=O)N3CCCC3)cc2)cc1	39.9% (inactive)
COc1ccc(NC(=O)CN(C)S(=O)(=O)c2ccccc2)cc1OC	21.2% (inactive)
Cc1nc2nc(COc3ccccc3)[nH]n2c(=O)c1Cc1ccccc1	17.5% (inactive)
Cc1ccsc1C(C(=O)NC1CCCCC1)N(C(=O)Cc1cccs1)C1CC1 (stereo unspecified)	18.5% (inactive)
CSc1nsc(SC)c1NC(=O)OC1CCCCC1	21.9% (inactive)
CC(C)C[C@H](NC(=O)NCCc1ccc(Cl)cc1)C(=O)O	59.9% (active)
O=C(Nc1ccc2c(c1)OCCO2)c1cnccn1	4.9% (inactive)
Cc1cccc(COc2ccccc2/C=N/Nc2ccc([N+](=O)[O-])cc2)c1	43.5% (inactive)
Cn1c(SCc2c(F)cccc2Cl)nnc1-c1cnccn1	-6% (inactive)
CCn1c(SCC(=O)Nc2ccc(OC)c(OC)c2)nnc1-c1c[nH]c2ccccc12	93.3% (active)
Cc1noc(C)c1C(=O)NC(C)c1ccc2c(c1)OCO2 (stereo unspecified)	32.6% (inactive)
Cn1c(=O)n(CCc2ccccc2)c(=O)c2c1nc1n2CCCN1c1ccccc1	14.3% (inactive)
CSc1nc2ccccc2cc1/C=C(\C#N)c1ccc(Cl)cc1Cl	7.6% (inactive)
COc1ccc(-c2nnn(CC(=O)N(CCO)C(C(=O)NC3CCCC3)c3ccc(F)cc3)n2)cc1 (stereo unspecified)	-3.9% (inactive)
CN(NC(=O)c1ccccc1)c1nc2ccccc2nc1C(F)(F)F	15.5% (inactive)
COC(=O)c1ccc(C2CC(=O)Nc3cc(OC)c(OC)cc32)cc1 (stereo unspecified)	30.2% (inactive)
CCCCCCC(=O)Nc1nc(C)c(-c2csc(Nc3cc(Cl)ccc3OC)n2)s1	14.8% (inactive)
COc1cccc(-c2nc3cc(C)ccc3o2)c1	53.3% (active)
C=CCNc1nnc(SCC(=O)N2CCCCC2)c2ccccc12	-25.8% (inactive)
O=C(c1ccc(Cl)cc1)c1cnc(Nc2ccccc2)s1	21.7% (inactive)
CS(=O)(=O)N(CC(=O)N1CCN(Cc2ccc3c(c2)OCO3)CC1)c1ccc2c(c1)OCO2	7.2% (inactive)
